Our source for the growth values is PubChem BioAssay (NCI).

This is part of a sample that, as a whole, favours compounds with a hit. Of some 83,000 tested, about 20% had one in any assay.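 Percent growth is the endpoint: 0 to 100 indicates growth inhibition (40 means 60% inhibition), 0 means no net growth, and negative values indicate cell death.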 Unmarked numbers belong to inactive results. Active and inactive are the calls of the source. How the source made its calls: active means growth percent below 10; inactive means the rest.

In this test the test system is MDA-MB-435 melanoma. Kind of test: NCI-60 one-dose screen, 48 h (100 = growth as untreated, 0 = no growth, -100 = all killed). To be noted: 10 µM unless noted.
Consider `CCn1cc(C(=O)O)c(=O)c2cc(F)c(N3CCN(CC(=O)Nc4ccccc4)C(C)C3)c(F)c21` (centres undefined), for which the growth is 97.1%. As for `c1cc(OCCN2CCCCC2)ccc1CNc1ccc2nc(CCC3CCCCC3)[nH]c2c1`, the figure is -54.2% (active); as for `COC1C(O)CC(OC2CC(OC3CC(O[C@@H]4C(=O)c5c(cc6cc(OC7CC(OC8CC(O)C(O)C(C)O8)C(O)C(C)O7)c(C)c(O)c6c5O)CC4[C@H](OC)C(=O)C(C)=O)OC(C)C3O)OC(C)C2O)OC1C` (some centres undefined), -74.8% (active); as for `Cc1ccc(OCCOCCOCCOc2ccc(C)n(O)c2=S)c(=S)n1O`, 56.3%.

Turning to `Cn1cc(-c2csc(-c3cn(CCCN4CCOCC4)c4ccc(F)cc34)n2)c2cccnc21`, the growth is 65.3%. Take `O=C1c2cccnc2C(=O)c2c1c(C(=O)OCCc1ccccn1)c1ccccn21`: the growth was -10.7% (active). Then `C#CCOc1cccc(Nc2ncnc3c2ncn3C2CCN(C(=O)CCl)C2)c1` (centres undefined), with -23.8% (active). Then `O=C(Cn1nc(-c2cccc3ccccc23)ccc1=O)NCc1cccc(Cl)c1`, with 45.5% [50 µM]; and `CC1(C)CC[C@]23CC[C@]4(C)[C@H](CC[C@@H]5[C@@]6(C)C/C(=C/O)C(=O)C(C)(C)[C@@H]6CC[C@]54C)[C@H]2[C@H]1OC3`, with 97.7%. Then `Clc1ccc(-c2cc(-c3ccccc3)nc(N3CCN(CCCNc4ccnc5cc(Cl)ccc45)CC3)n2)cc1`, with -61.8% (active). With `Nc1nc(C(=O)N/N=C/c2ccc(F)cc2)nn1-c1ccc(S(N)(=O)=O)cc1`, the growth is 100%. As for `CN(C)c1ccc(CNCCO)cc1`, the figure is 102%; as for `Nc1c(Br)cc2c(c1Br)Cc1cc([N+](=O)[O-])ccc1-2`, 108%; as for `COC(=O)Cn1c2c(c3c(OC)cccc31)C(=O)c1ccccc1-2`, 112%.

With `O=C(/C=C/c1ccccc1)c1ccc(-n2cc(CN3CCN(c4cc5c(cc4F)c(=O)c(C(=O)O)cn5C4CC4)CC3)nn2)cc1`, the growth was 79.5%.

Turning to `Cc1cc2oc(/C=C/c3ccccc3)cc(=O)c2c(C)c1Cl`, the growth was 95.9%. Then `Cc1nc(N/N=C/c2cn(-c3ccccc3)nc2-c2cc3ccccc3oc2=O)sc1N=Nc1ccccc1`, with 3.67% (active); and `Oc1c(CN2CCC(N3CCOCC3)CC2)cc(Cc2cc(CN3CCC(N4CCOCC4)CC3)c(O)c3ncccc23)c2cccnc12`, with 20.3%; and `N#Cc1nn(-c2cc(=O)[nH]c3ccc(Br)cc23)c(N)c1C#N`, with 95.5%. As for `CCCCO[C@@H]1C=C2[C@H]3CC(C)(C)C(=O)C[C@]3(C(=O)O[C@@H]3O[C@H](CO[C@@H]4O[C@H](CO)[C@@H](OC5OC(C)C(O)C(O)C5O)[C@H](O)[C@H]4O)[C@@H](O)[C@H](O)[C@H]3O)CC[C@@]2(C)[C@]2(C)CC[C@H]3C(C)(C)C(=O)CC[C@]3(C)[C@@H]12` (some centres undefined), the figure is 51.9%; as for `CC(=O)c1c(Nc2cccc(F)c2)[nH]c2c(Cl)cc(Cl)c(Cl)c2c1=O`, 2.08% (active); as for `O=c1cc(CP(=O)(O)O)c2cc(O)c(-c3ccccc3)cc2o1`, 99.2%. Then `CC(=O)c1sc(-c2ccc(F)cc2)cc1O`, with 96.1%; and `CC(=O)c1ccc(-n2cc(CN3CCN(c4cc5c(cc4F)c(=O)c(C(=O)O)cn5C4CC4)CC3)nn2)cc1`, with 96.3%. `COc1ccc(CN2C(=O)OC(C)(COC(C)=O)C2=O)cc1` (centres undefined): the growth was 107%. As for `O=C1CCCC1[n+]1ccccc1` (centres undefined), the figure is 106%; as for `CN(C)CCC(=O)C1CC1`, 105%; as for `Nc1ccc(-c2ccncc2)cc1NC(=O)N1CCCC1`, 96.3%. Regarding `O=c1oc2c(cnc3ccccc32)cc1-c1cccc(Cl)c1`, the growth is 97%. Then `C/C(=C(\c1ccc(OCCN2CCCCCC2)cc1)c1ccc(OC(=O)c2ccccc2)cc1)c1ccc(Cl)cc1`, with 56%. Then `Nc1cccc(-c2ccc(COc3ccc(CC4SC(=O)NC4=O)cc3)cc2)c1` (centres undefined), with -17.7% (active); and `C=C(C)[C@@H]1CC[C@]2(COC3CCCCO3)CC[C@]3(C)[C@H](CC[C@@H]4[C@@]5(C)C=C(C=O)C(=O)C(C)(C)[C@@H]5CC[C@]43C)[C@@H]12` (some centres undefined), with -56.4% (active). As for `O=C1CCCCN1c1ccc(C2=NCCCN2)cc1`, the figure is 96.9%; as for `Cc1cc(=O)oc2cc(Oc3nc(Br)cn4c(Br)cnc34)ccc12`, 87.2%.
